GPR151 activ: activators of human GPR151, primary screen, cell-based, PathHunter beta-arrestin, luminescence. activation, % at 11.2 µM. PathHunter beta-arrestin GPR151 cells. 650,000 compounds, 1% hits. G-protein coupled receptor 151 (Homo sapiens), Q8TDV0. AID 1508602, 2020; in the data active means activation above about 4.9%;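 further: 0% = median of compound wells and 100% = cells with positive control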
FBW7 act: FBW7 E3 ligase activators, primary screen, biochemical, AlphaScreen, human. AlphaScreen FBW7–phospho-cyclin E peptide binding, activator screen. F-box/WD repeat-containing protein 7 (Homo sapiens), Q969H0. normalized activity (activation), % at 26.1 µM. AID 1259310, 2017. 650,000 compounds, 0.13% hits; in the data active means normalized activity above about 1.9%;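 further: purified mutant Fbw7 with reduced substrate affinity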
Target sequence (Q969H0 whole entry, looked up): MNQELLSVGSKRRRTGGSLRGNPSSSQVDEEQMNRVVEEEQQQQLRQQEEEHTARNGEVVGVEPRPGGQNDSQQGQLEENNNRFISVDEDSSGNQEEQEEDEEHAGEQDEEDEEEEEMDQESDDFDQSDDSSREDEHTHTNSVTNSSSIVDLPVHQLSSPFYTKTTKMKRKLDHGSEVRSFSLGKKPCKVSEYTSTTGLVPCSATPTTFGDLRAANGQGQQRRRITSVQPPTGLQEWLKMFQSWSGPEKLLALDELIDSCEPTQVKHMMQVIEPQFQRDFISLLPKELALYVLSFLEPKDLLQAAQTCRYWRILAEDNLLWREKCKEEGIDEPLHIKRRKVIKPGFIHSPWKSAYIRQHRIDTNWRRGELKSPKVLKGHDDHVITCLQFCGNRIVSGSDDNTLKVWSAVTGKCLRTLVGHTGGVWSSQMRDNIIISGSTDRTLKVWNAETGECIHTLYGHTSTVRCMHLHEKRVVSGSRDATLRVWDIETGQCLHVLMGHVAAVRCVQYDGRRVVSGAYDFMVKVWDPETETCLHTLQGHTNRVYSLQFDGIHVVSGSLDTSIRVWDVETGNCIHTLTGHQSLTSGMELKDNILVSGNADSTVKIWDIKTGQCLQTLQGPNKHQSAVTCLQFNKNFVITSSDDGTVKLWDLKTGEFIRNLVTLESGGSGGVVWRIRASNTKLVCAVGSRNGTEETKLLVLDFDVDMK
MITF primary: MITF inhibitors, primary screen, biochemical, AlphaScreen, human; Microphthalmia-associated transcription factor (Homo sapiens), O75030; AlphaScreen MITF homodimerization, bead proximity signal; inhibition, % at 2.6 µM; 650,000 compounds, 0.91% hits; AID 1259374, 2018; in the data active means inhibition above about 50%;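 further: 0% = vehicle wells with protein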
TEAD-YAP block: TEAD-YAP interaction inhibition, primary screen, TEAD-YAP interaction inhibitor project, luminescence, HEK-TIYL cells. TEAD-Gal4/YAP UAS-luciferase luminescence. inhibition, % at 9.12 µM. 640,000 compounds, 1.4% hits. AID 1259422, 2018; in the data active means inhibition above about 32%;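 further: 0% = median of test compound wells and 100% = reference inhibitor wells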
Starred values were filed as active, the others as inactive; i = inactive; ! = not active in a repeat. A selection: hits, their analogues and other compounds. The true share with any hit is near 3.4%.

SMILES | GPR151 activ | FBW7 act | MITF primary | TEAD-YAP block
COc1cccc(N2CC(NC(=O)N3CCN(c4ccc(C(C)=O)cc4)CC3)CC2=O)c1 (stereo not drawn) | 3.0 | -0.1 | 11.4 | -7.0
O=C(CCN1CCN(c2ccccc2)CC1)Nc1ccc2c(c1)CCC2 | 1.1 | 0.0 | 6.0 | 3.0
CC(C)(C)c1cc(/C=C(\C#N)C(N)=S)cc(C(C)(C)C)c1O | 2.6 | -0.1 | -2.4 | 47.4*
Cc1cc(C)cc(-n2nnc3c(=O)n(Cc4ccc(Cl)c(Cl)c4)cnc32)c1 | -1.0 | 0.2 | 14.8 | 4.3
c1cncc(CNc2nc(NCCN3CCOCC3)c3ncn(-c4ccsc4)c3n2)c1 | -0.5 | -0.1 | -10.3 | -1.5
CCN(CC)S(=O)(=O)c1ccc(N/N=C/c2ccc(O)cc2O)nc1 | -0.5 | -0.3 | 40.9 | 59.4*
Cc1oc2ccc(Cl)cc2[n+]1CCCS(=O)(=O)O | -0.8 | 1.5 | 8.1 | 9.2
C=CCOc1ccc(C2C(C#N)=C(N)OC3=C2C(=O)CC(C)(C)C3)cc1OC (stereo not drawn) | -0.8 | 0.5 | 9.9 | 2.0
CCC(NS(=O)(=O)c1ccc(C)cc1)C(=O)N1CCOCCN(C(=O)C(CC)NS(=O)(=O)c2ccc(C)cc2)CCOCC1 (stereo not drawn) | 0.5 | -0.1 | 7.7 | 5.0
CN1CCN(C(=O)c2ccc(-c3nc(NC4CC4)c4ncn(-c5ccccc5)c4n3)cc2)CC1 | 1.6 | 0.0 | 3.1 | 40.9*
COc1ccccc1NCC(O)Cn1ccc2ccccc21 (stereo not drawn) | -1.0 | -0.9 | 69.2* | -3.9
Cc1cc(C(=O)CSc2nnc3ccccn23)c(C)n1C1CCCCC1 | -1.6 | 0.4 | 7.6 | 60.2*
Fc1ccc(Nc2nc3nonc3nc2Nc2ccccc2F)cc1 | 2.9 | -0.3 | -2.4 | 82.6*
COc1ccc(N2C(N)=C(C#N)C(c3cc(OC)c(OC)c(OC)c3)C3=C2CCCC3=O)cc1 (stereo not drawn) | 0.8 | -0.1 | 8.1 | 53.7*
COc1ccc2cc(S(=O)(=O)c3ccc(OC)c(OC)c3)c(=O)oc2c1 | 1.6 | 0.0 | 18.3 | 13.0
CC(=O)C(/C=N/c1nc(C)cc(C)n1)=C(\C)O | 1.3 | 0.2 | 0.7 | -1.9
COc1ccccc1-n1ncc2c(C)nnc(SCC(=O)Nc3cccc(C)c3C)c21 | 0.7 | -0.1 | 14.1 | 11.1
CCN(CCNC(=O)CCn1nc(-c2ccccc2)ccc1=O)c1ccccc1 | -1.1 | 0.0 | 9.1 | -1.9
COc1cccc(C2=CC(c3cccc(F)c3)n3ncnc3N2)c1 (stereo not drawn) | -1.6 | 0.0 | 14.3 | 28.7
N#Cc1ccsc1NC(=O)c1ccc2c(c1)CCCC2 | -6.4 | 0.1 | 3.3 | 42.7*
Nc1nc2ccc(Oc3ccc4nc(N)sc4c3)cc2s1 | 0.8 | 0.4 | 15.7 | 32.8*
O=C(O)c1cccc2c1NC(c1ccc(Br)cc1)C1CC=CC21 (stereo not drawn) | 0.5 | 0.0 | 27.5 | 1.9
COCCn1c(C)cc(C(=O)CSc2nnc3ccccn23)c1C | -5.6 | 0.3 | -6.1 | 55.4*
Cn1c(=O)c2c(ncn2CC(=O)NNC(=O)c2cc(-c3ccccc3)n[nH]2)n(C)c1=O | 0.7 | 0.1 | 11.0 | 5.6
COc1cc(NC(=O)c2cccc(-n3cc(N(C)c4nnnn4-c4ccccc4)cn3)c2)ccc1N1CCOCC1 | 1.1 | -0.1 | 0.6 | 38.4*
SMILES | GPR151 activ | FBW7 act | MITF primary | TEAD-YAP block
OCCNc1nc(Nc2ccncc2)nc2c1ncn2-c1ccsc1 | 1.8 | 0.0 | 12.6 | 60.1*
CCOC(=O)c1cccc2c1NC(c1ccc(C(=O)O)cc1)C1CC=CC21 (stereo not drawn) | -0.1 | -1.7 | 82.9* | 8.0
CCC(CC)C(=O)N1CCC2(CC1)CC(=O)c1ccccc1O2 | 1.8 | 0.1 | -3.2 | 1.2
Cc1ccc(N(CCC#N)C(=O)CCl)cc1 | 4.4 | -0.1 | 10.4 | 76.6*
CC(=O)c1ccc(NC(=O)C2(NC(=O)Nc3ccccc3)CCCCC2)cc1 | 0.0 | 0.0 | 2.0 | -0.3
COc1ccccc1C(=O)Nc1ccc2nc(SC(C)c3ccccc3)sc2c1 (stereo not drawn) | 2.6 | -0.1 | -3.7 | 53.9*
CCOc1ccc(NC(=O)c2cccc(OC)c2)c([N+](=O)[O-])c1 | -3.1 | 0.1 | 22.4 | 32.5*
COc1ccc(C)cc1NC(=O)CNC(=O)c1nn(-c2ccc(OC)c(OC)c2)c(=O)c2ccccc12 | -0.3 | -0.2 | -5.2 | 34.5*
N#C/C(=C\c1cn(CC(=O)Nc2ccccc2)c2ccccc12)C(=O)N1CCOCC1 | 0.6 | -0.1 | -5.5 | 4.7
CCN1/C(=C\C(C)=O)Sc2ccc3ccccc3c21 | -1.0 | 0.0 | 11.4 | -0.6
CCN(CC)C(=O)Cn1c(=O)n(-c2ccccc2)c(=O)c2oc3ccccc3c21 | 1.2 | -0.1 | -4.3 | 8.1
CC(=O)Nc1ccc(Nc2nc(-c3c(C)nc4ncccn34)cs2)cc1 | -0.2 | 0.0 | 3.5 | -11.8
Cc1ccc(C(=O)Nc2cc3ccccc3oc2=O)cc1 | -2.3 | 0.0 | 8.1 | 86.5*
COc1ccc2c(c1)c(=O)oc1cc(OCC(=O)N(C)c3ccccc3)ccc12 | -0.2 | 0.8 | 52.1* | -0.1
Nc1c(S(=O)(=O)O)cc(S(=O)(=O)O)c2cccc(O)c12 | -0.3 | -0.6 | 45.7 | 8.9
O=C(Nc1sc2c(c1C(=O)O)CCCCC2)c1cccs1 | -7.5 | -0.1 | -0.1 | 42.1*
CC1=C(C)/C(=N\OC(=O)c2cccc(C)c2)C=CC1=O | 2.8 | -0.1 | -7.4 | -35.3
N#CC1=C(N)Oc2ccc3ccccc3c2C1c1ccccc1F (stereo not drawn) | -0.6 | 0.4 | -9.8 | 52.2*
Oc1ccccc1N=Nc1ccccc1O | 0.0 | -0.4 | 71.6* | 72.7*
COc1cc(NC(=O)c2cccc(-n3cc(Nc4cnnn4-c4ccccc4)cn3)c2)ccc1N1CCOCC1 | -1.6 | 0.1 | 6.9 | 17.5
CC(C)c1cc(CNC(=O)c2cc(COc3cccc4cnccc34)on2)on1 | -0.1 | 0.2 | 11.6 | 15.4
CCOC(=O)Cn1cc(/C=C2/C(=O)NC(=S)N(Cc3ccco3)C2=O)c2ccccc21 | -0.5 | -1.3 | 63.5* | 2.0
C1CN(c2nc3nonc3nc2N2CCOCC2)CCO1 | -0.2 | -0.1 | 10.1 | 1.5
CN1CCN(c2ccc(-c3nc(NCc4ccccc4)c4ncn(-c5ccsc5)c4n3)cc2)CC1 | 0.0 | -0.2 | 4.7 | 3.5
O=S(=O)(Nc1ccc2c(c1)oc1ccccc12)c1ccc(Oc2ccc(Br)cc2)cc1 | 1.0 | -0.1 | 4.8 | 5.1
SMILES | GPR151 activ | FBW7 act | MITF primary | TEAD-YAP block
CC(C)(C)C(=O)N1CCC[C@@H](Cn2nc(-c3cccs3)ccc2=O)C1 | 0.1 | 0.2 | 11.5 | 66.1*
COc1ccc2cc(CN(CC3CCCO3)C(=O)Nc3ccccc3OC)c(=O)[nH]c2c1 (stereo not drawn) | -1.1 | -0.1 | 2.0 | 53.8*
O=C1c2ccccc2NC2(CCCCC2)N1c1ccc(O)cc1 | -1.5 | 0.1 | -13.3 | 57.7*
COc1ccc(OCc2nc3c4cc(OC)c(OC)cc4nc(=S)n3[nH]2)cc1 | 0.9 | 0.4 | -1.2 | 0.8
COc1cc(Nc2nc(NCc3nc4ccccc4[nH]3)c3ncn(Cc4ccc(C(F)(F)F)cc4)c3n2)cc(OC)c1OC | -0.5 | 0.0 | 3.7 | 42.9*
O=[N+]([O-])c1cccc(NC(c2ccco2)c2ccc3cccnc3c2O)c1 (stereo not drawn) | 2.3 | -1.9 | 82.2* | 74.6*
COP(=O)(OC)c1nc(-c2ccc(C)cc2)oc1NCCc1ccccc1 | 0.2 | -0.2 | 0.6 | 5.7

Screening results: PubChem, The Scripps Research Institute Molecular Screening Center
